# Laboratory results published in PubChem BioAssay (EPA / NIEHS).
# “And” between values parts separate entries of the source, which are not always exact repeats. Identical values can stand only once. Some compounds were tested as several samples or in several runs, with calls that do not always agree. The source made the active and inactive calls. The calls were made as follows: active = hit-call score of the fitted dose curve at least 0.9, where 1 is the maximum; inactive = score below 0.9.
# Experiment: BSK_SAg_PBMCCytotoxicity: PBMC Cytotoxicity Assessment in the BioMAP Diversity Plus: SAg Assay (AID 2283093);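 also: fitted both ways against DMSO so a hit may be loss or gain of signal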
# Conditions: primary human HUVEC with PBMC
# Procedure: BSK_SAg is a cell-based, multiplexed-readout assay that uses umbilical vein endothelium and peripheral blood mononuclear cells, a human vascular primary cell co-culture, with measurements taken at 24 hours after chemical dosing in a 96-well plate.BSK_SAg_PBMCCytotoxicity is an assay component measured in the BSK_SAg assay. It measures Alamar blue related to cell death using Alamar Blue Reduction technology.Data from the assay component BSK_SAg_PBMCCytotoxicity was analyzed into 1 assay endpoint. This assay endpoint, BSK_SAg_PBMCCytotoxicity, was analyzed with bidirectional fitting relative to DMSO as the negative control and baseline of activity. Using a type of viability reporter, gain or loss-of-signal activity can be used to understand changes in the viability. Furthermore, this assay endpoint can be referred to as a secondary readout, because this assay has produced multiple assay endpoints where this one serves a viability function. To generalize the intended target to other relatable targets, this assay endpoint is annotated to the cell cycle intended target family, where the subfamily is cytotoxicity.
# The levels of cell surface (or secreted, indicated by the prefix "s") biomarker endpoints were measured by ELISA. Overt cytotoxicity to cells in confluent adherent cultures (all systems other than the BT system) was assessed by measuring total protein levels using sulforhodamine B (SRB) staining in parallel cultures at the time of biomarker measurements, indicated as SRB endpoints. For proliferation assays for adherent cell types, individual cell types are cultured at sub-confluence and relative cell numbers quantified by SRB staining at time points optimized for each system (48 h: 3C and CASM3C systems; 72 h: BT and HDF3CGF systems; 96 h: SAg system). SRB was performed by staining cells with 0.1% SRB after fixation with 10% TCA and reading wells at 560 nm.Viability and proliferation of PBMC (T cells) was quantified by Alamar Blue reduction for the SAg and BT systems. For PBMC viability (referred to as PBMC Cytotoxicity within the assay endpoint names), cells were plated (75,000/well in a 96-well plate) and then chemical samples added for 1 h before addition of activators, SEB and TSST-1 (20 ng/mL final concentration each). Cells were incubated for 90 h. Then, Alamar Blue (20 uL/well) (Invitrogen, Cat DAL1100) was added for 6 h, and the plates were read with a fluorescence microplate reader at 546/580 nm (excitation/emission). For PBMC proliferation, cells were plated and activated as above but incubated for only 16 h prior to addition of Alamar Blue. Plates were read after 6 h.
SMILES,outcome,AC50
C=C(C)C(=O)OCCC(F)(F)C(F)(F)C(F)(F)C(F)(F)C(F)(C(F)(F)F)C(F)(F)F,inactive,
Cc1ccc(S(=O)(=O)OCC(F)(F)C(F)(F)C(F)(F)C(F)(F)C(F)(F)C(F)F)cc1,inactive,
FC(F)(F)C(F)(F)C(F)(F)C(F)(F)C(F)(F)C(F)(F)CC1CO1 (stereo not given),inactive,
O=S(=O)(OCC(F)F)C(F)(F)F,inactive,
FC(F)(F)C(F)(F)C(F)(F)C(F)(F)C(F)(F)CCI,inactive,
CCc1ccc(C(c2ccc(CC)cc2)C(Cl)Cl)cc1,,14.5 µM (active)
FC(F)(Br)C(F)(F)C(F)(F)C(F)(F)C(F)(F)C(F)(F)Br,inactive,
CC(C)(C)C(=O)CC(=O)C(F)(F)C(F)(F)C(F)(F)F,inactive,53.9 µM (active)
CCCCCCC(C)OC(=O)CCCCC(=O)OC(C)CCCCCC (stereo not given),inactive,
OCC(F)(F)C(F)(F)C(F)(F)C(F)(F)C(F)(F)C(F)(F)F,inactive,
FC(F)(F)C(F)(F)C(F)(F)C(F)(F)C(F)(F)C(F)(F)C(F)(F)I,inactive,
CCCCCCOC(=O)c1ccccc1O,,36.9 µM (active) and 44.8 µM (active)
O=S(=O)(O)C(F)(F)C(F)(F)C(F)(F)C(F)(F)C(F)(F)C(F)(F)C(F)(F)F,inactive,
O=C(O)C(F)(F)C(F)(F)C(F)(F)C(F)(F)C(F)(F)C(F)(F)C(F)(F)C(F)(F)C(F)(F)C(F)F,inactive,
O=C(O)C(F)(OC(F)(F)C(F)(OC(F)(F)C(F)(F)C(F)(F)F)C(F)(F)F)C(F)(F)F (stereo not given),inactive,
CS(C)(=O)=O,inactive,
C=CC(=O)OCC(F)(F)C(F)(F)C(F)(F)C(F)(F)COC(=O)C=C,,28.9 µM (active) and 30 µM (active)
O=C(O)C(F)(F)C(F)(F)C(F)(F)C(F)(F)F,inactive,
O=C(O)C(F)(OC(F)(F)C(F)(OC(F)(F)C(F)(OC(F)(F)C(F)(F)C(F)(F)F)C(F)(F)F)C(F)(F)F)C(F)(F)F (stereo not given),inactive,

SMILES,outcome,AC50
CC(CCl)OP(=O)(OC(C)CCl)OC(C)CCl (stereo not given),inactive,
O=C(Cl)C(F)(F)C(F)(F)C(F)(F)C(F)(F)C(F)(F)C(F)(F)C(F)(F)C(F)(F)F,inactive,
CCCCOCCOCCOC(=O)CCCCC(=O)OCCOCCOCCCC,inactive,
C=CC(=O)OCC(F)(F)C(F)(F)C(F)(F)C(F)(F)C(F)(F)C(F)(F)C(F)(F)F,inactive,
O=C(O)C(F)(F)C(F)(F)C(F)F,inactive,
O=C(O)C=C(C(F)(F)F)C(F)(F)F,inactive,
C#C[C@]1(O)CC[C@H]2[C@@H]3CCc4cc(OC)ccc4[C@H]3CC[C@@]21C,,33.4 µM (active)
FC(F)(F)C(F)(F)C(F)(F)C(F)(F)C(F)(F)C(F)(F)CCS,inactive,
FC(F)(F)C(F)(F)C(F)(F)N(C(F)(F)C(F)(F)C(F)(F)F)C(F)(F)C(F)(F)C(F)(F)F,inactive,
FC(F)(F)C(F)(F)C(F)(F)CI,inactive,
C=CC(F)(F)C(F)(F)C(F)(F)C(F)(F)C(F)(F)C(F)(F)C(F)(F)C(F)(F)C=C,inactive,
O=S(=O)(OCCOC(F)(F)F)C(F)(F)F,inactive,
C=C(C)C(=O)OCC(F)(F)C(F)(F)C(F)(F)F,inactive,
OCCCC(F)(F)C(F)(F)C(F)(F)F,inactive,
FC(F)(F)C(F)(F)C(F)(F)C(F)(F)CCI,inactive,41.9 µM (active)
FC(F)(I)C(F)(F)C(F)(F)C(F)(F)I,inactive,46.9 µM (active) and 50.1 µM (active)
N=C(N)C(F)(F)C(F)(F)C(F)(F)C(F)(F)C(F)(F)C(F)(F)C(F)(F)F,,45.9 µM (active) and 55.1 µM (active)
CCCCCCCOC(=O)c1ccccc1C(=O)OCCCCCCC,,3.28 µM (active)
